# Assay results as given in PubChem BioAssay (Tox21).
# Several values for one entry are separate records, joined by “and”; a condition that tells them apart may be missing. Equal values may be shown once. Some structures have more than one record in an assay (separate samples or runs), and their calls can disagree. Activity calls are given as the source filed them. Where a call stands in place of a potency, no number is given. Unless noted, the call rests on the fitted dose curve; in most records, active means well fitted curve in the direction sought with a large enough effect in the repeat runs; inconclusive means weak or mixed curves; inactive means no such curve, though single readings can be large; an effect the other way counts as inactive or inconclusive.
# Columns and labels:
# [1] = qHTS assay to identify small molecule antagonists of the glucocorticoid receptor (GR) signaling pathway - cell viability counter screen (AID 720693); settings: GR-bla HeLa viability, CellTiter-Glo luminescence, 18 h, with 5 nM dexamethasone present; series mostly up to 58.5 µM; further: nearly all actives have a fitted effect of over 55% in size; further: potency means the concentration at half of the fitted maximal effect
# [2] = qHTS assay for identifying genotoxic compounds that show differential cytotoxicity against isogenic chicken DT40 cell lines with known DNA damage response pathways - wild type cell line (AID 743012); settings: DT40 wild type chicken cells viability, CellTiter-Glo, 40 h; series mostly up to 68.4 µM; further: nearly all actives have a fitted effect of over 60% in size; further: potency means the concentration at half of the fitted maximal effect
# How it was run: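 Wild-type DT40 cells (300/well) exposed to compounds for 40 hours at 37 C/5% CO2. Viability read by CellTiter-Glo luminescence after 30 min at room temperature.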
# [3] = qHTS assay for identifying genotoxic compounds that show differential cytotoxicity against isogenic chicken DT40 cell lines with known DNA damage response pathways - Rev3 mutant cell line (AID 743014); settings: chicken DT40 Rev3-/- viability, CellTiter-Glo, 40 h; series mostly up to 68.4 µM; further: nearly all actives have a fitted effect of over 55% in size; further: potency means the concentration at half of the fitted maximal effect
# [4] = qHTS assay for identifying genotoxic compounds that show differential cytotoxicity against isogenic chicken DT40 cell lines with known DNA damage response pathways - Rad54/Ku70 mutant cell line (AID 743015); settings: DT40 Rad54/Ku70 mutant viability, CellTiter-Glo, 40 h; series mostly up to 66.8 µM; further: nearly all actives have a fitted effect of over 60% in size; further: potency means the concentration at half of the fitted maximal effect
# [5] = qHTS assay to identify small molecule antagonists of the androgen receptor (AR) signaling pathway - cell viability counter screen (AID 743033; further: nearly all actives have a fitted effect of over 45% in size; further: potency means the concentration at half of the fitted maximal effect); settings: AR-bla HEK293 viability, CellTiter-Glo luminescence, 16 h; series mostly up to 58.5 µM
# [6] = target: Androgen receptor (Homo sapiens) (UniProt P10275); assay: qHTS assay to identify small molecule antagonists of the androgen receptor (AR) signaling pathway (AID 743035; active means well fitted inhibition curve with a large enough effect in the signal ratio in the repeat runs, not every such curve was filed as active; inconclusive means weak or mixed curves, or effect the other way; inactive means no such curve, though single readings can be large or run the other way; the % refers to the signal ratio); settings: HEK293 AR-UAS-bla, R1881-stimulated, beta-lactamase FRET, 16 h; series mostly up to 58.5 µM
# How it was run: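 HEK293 cells stably carrying UAS-beta-lactamase reporter, 2,000/well, given compounds plus R1881 agonist and incubated 16 h at 37C. LiveBLAzer B/G FRET substrate then added for 2 h at room temperature before fluorescence reading.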
# [7] = target: Androgen receptor (Homo sapiens) (UniProt P10275); assay: qHTS assay to identify small molecule agonists of the androgen receptor (AR) signaling pathway (AID 743036; active means well fitted activation curve with a large enough effect in the signal ratio in the repeat runs, with a control signal flat, not every such curve was filed as active; inconclusive means weak or mixed curves, or effect the other way; inactive means no such curve, though single readings can be large or run the other way; the % refers to the signal ratio); settings: HEK293 AR-UAS-bla GripTite, beta-lactamase FRET ratio, 16 h; series mostly up to 62.4 µM
# How it was run: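 Quantitative HTS of the Tox21 10K library in HEK293 cells bearing a stably integrated UAS-controlled beta-lactamase reporter. Compound exposure lasted 16 h at 37C. Reporter activity was detected by FRET substrate fluorescence after 2 h at room temperature.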
# [8] = target: Androgen receptor (Homo sapiens) (UniProt P10275); assay: qHTS assay to identify small molecule agonists of the androgen receptor (AR) signaling pathway using the MDA cell line (AID 743040; further: nearly all actives have a fitted effect of over 20% in size); settings: MDA-kb2 AR-luc cells, MMTV luciferase, 16 h; series mostly up to 70.3 µM
# How it was run: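 MDA-kb2 breast carcinoma cells carrying MMTV-luciferase (responsive to AR and GR), plated 5 h then treated 16 h with compounds at 37C, 0% CO2. Read-out was ONE-Glo luminescence after 30 min at room temperature.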
# [9] = qHTS assay to identify small molecule antagonists of the androgen receptor (AR) signaling pathway using the MDA cell line - cell viability counter screen (AID 743041; further: nearly all actives have a fitted effect of over 45% in size); settings: MDA-kb2 viability, CellTiter-Fluor, 16 h, cells co-treated with R1881 androgen agonist; series mostly up to 70.3 µM
# How it was run: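 MDA-kb2 AR-luc cells (MMTV-luciferase, AR/GR responsive) treated with compounds plus R1881 agonist for 16 h at 37C. CellTiter-Fluor added at 15.5 h; fluorescence read after 30 min in the same wells.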
# [10] = target: Androgen receptor (Homo sapiens) (UniProt P10275); assay: qHTS assay to identify small molecule antagonists of the androgen receptor (AR) signaling pathway using the MDA cell line (AID 743042; further: nearly all actives have a fitted effect of over 55% in size; further: potency means the concentration at half of the fitted maximal effect); settings: MDA-kb2 AR-luc, MMTV luciferase, R1881 antagonist, 16 h; series mostly up to 70.3 µM
# How it was run: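 MDA-kb2 breast carcinoma cells carrying MMTV-luciferase (AR/GR responsive) were co-treated with compounds and the agonist R1881 for 16 h at 37C. Inhibition read as ONE-Glo luminescence; CellTiter-Fluor fluorescence measured in parallel for cytotoxicity.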
# [11] = qHTS assay to identify small molecule antagonists of the thyroid receptor (TR) signaling pathway - cell viability counter screen (AID 743064); settings: GH3.TRE-Luc viability, CellTiter-Fluor, 24 h; series mostly up to 70.3 µM; further: nearly all actives have a fitted effect of over 50% in size; further: potency means the concentration at half of the fitted maximal effect
# How it was run: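 Rat GH3 pituitary tumor cells stably expressing two TR response elements driving luciferase were plated, rested 4 h, then dosed with library compounds and T3 (1 nM final). After 23.5 h at 37 °C, CellTiter-Fluor was added for 30 min and fluorescence recorded.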
# [12] = qHTS assay to identify small molecule antagonists of the thyroid receptor (TR) signaling pathway (AID 743065); settings: GH3.TRE-Luc, T3-stimulated luciferase inhibition, 23.5 h; series mostly up to 70.3 µM; further: nearly all actives have a fitted effect of over 55% in size; further: potency means the concentration at half of the fitted maximal effect
# How it was run: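 GH3.TRE-Luc rat pituitary cells (two TREs driving luciferase) were dosed with compound, then stimulated with 1 nM T3 (final) for 23.5 h at 37 C. ONE-Glo luminescence was the read-out, with CellTiter-Fluor fluorescence as the cytotoxicity counter-screen.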
# [13] = tested on: thyroid hormone receptor (rat, GH3 cells); assay: qHTS assay to identify small molecule agonists of the thyroid receptor (TR) signaling pathway (AID 743066; calls by dose curve); settings: GH3.TRE-Luc cells, TR agonist luciferase, 24 h; series mostly up to 83.9 µM
# [14] = target: Estrogen receptor (Homo sapiens) (UniProt P03372); assay: qHTS assay to identify small molecule antagonists of the estrogen receptor alpha (ER-alpha) signaling pathway (AID 743069; active means well fitted curve in the direction sought with a large enough effect in the signal ratio in the repeat runs, not every such curve was filed as active; inconclusive means weak or mixed curves, or effect the other way; inactive means no such curve, though single readings can be large or run the other way; the % refers to the signal ratio; further: potency means the concentration at half of the fitted maximal effect); settings: HEK293 ER-alpha-UAS-bla, beta-lactamase ratio, antagonist mode; series mostly up to 69.4 µM
# How it was run: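 HEK293 ER-alpha-UAS-bla GripTite cells, held overnight in 2% charcoal-stripped FBS, 5,000 cells/well, preincubated 4 h, then compound plus 17beta-estradiol for 18 h at 37C. Beta-lactamase read by LiveBLAzer B/G FRET substrate, 2 h at room temperature.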
# [15] = qHTS assay to identify small molecule antagonists of the estrogen receptor alpha (ER-alpha) signaling pathway - cell viability counter screen (AID 743074; calls by dose curve;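 further: HEK293 cells carrying ER-alpha-UAS-bla reporter stimulated with 17beta-estradiol; nearly all actives have a fitted effect of over 45% in size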); settings: ERalpha-bla HEK293 viability, CellTiter-Glo luminescence, 18 h; series mostly up to 69.4 µM
# [16] = target: Estrogen receptor (Homo sapiens) (UniProt P03372); assay: qHTS assay to identify small molecule agonists of the estrogen receptor alpha (ER-alpha) signaling pathway (AID 743075; calls by dose curve); settings: HEK293 ER-alpha-UAS-bla, beta-lactamase FRET ratio, 18 h; series mostly up to 70.1 µM
# [17] = target: Estrogen receptor (Homo sapiens) (UniProt P03372); assay: qHTS assay to identify small molecule agonists of the estrogen receptor alpha (ER-alpha) signaling pathway using the BG1 cell line (AID 743079); settings: BG1Luc4E2 cells, ERE-luciferase agonist, 22 h; series mostly up to 70.3 µM; further: nearly all actives have a fitted effect of over 20% in size
# [18] = qHTS assay to identify small molecule antagonists of the estrogen receptor alpha (ER-alpha) signaling pathway using the BG1 cell line (AID 743080; calls by dose curve;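 further: BG1 cells stimulated with 17beta-estradiol alongside compound; nearly all actives have a fitted effect of over 25% in size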); settings: BG1Luc4E2 ERE-luciferase antagonist mode, luminescence; series mostly up to 70.3 µM
# How it was run: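 Quantitative HTS on the Tox21 10K library: BG1 cells with endogenous ER-alpha and ERE-luciferase reporter, 17beta-estradiol stimulation, 21.5 h compound exposure, luminescence endpoint with parallel fluorescence cytotoxicity counter-read.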
# [19] = qHTS assay to identify small molecule antagonists of the estrogen receptor alpha (ER-alpha) signaling pathway using the BG1 cell line - cell viability counter screen (AID 743081); settings: BG1Luc4E2 viability, CellTiter-Fluor, 22 h; series mostly up to 70.3 µM;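 further: compound given together with 17beta-estradiol as the ER stimulus; nearly all actives have a fitted effect of over 45% in size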
# Aromatase (Homo sapiens) = Aromatase (Homo sapiens) (UniProt P11511); assay: qHTS assay to identify aromatase inhibitors (AID 743083); settings: MCF-7 aro ERE, testosterone-driven ERE luciferase, 24 h; series mostly up to 70.3 µM; further: nearly all actives have a fitted effect of over 55% in size; further: potency means the concentration at half of the fitted maximal effect
# Chain of Aromatase (Homo sapiens) (P11511 whole entry, looked up): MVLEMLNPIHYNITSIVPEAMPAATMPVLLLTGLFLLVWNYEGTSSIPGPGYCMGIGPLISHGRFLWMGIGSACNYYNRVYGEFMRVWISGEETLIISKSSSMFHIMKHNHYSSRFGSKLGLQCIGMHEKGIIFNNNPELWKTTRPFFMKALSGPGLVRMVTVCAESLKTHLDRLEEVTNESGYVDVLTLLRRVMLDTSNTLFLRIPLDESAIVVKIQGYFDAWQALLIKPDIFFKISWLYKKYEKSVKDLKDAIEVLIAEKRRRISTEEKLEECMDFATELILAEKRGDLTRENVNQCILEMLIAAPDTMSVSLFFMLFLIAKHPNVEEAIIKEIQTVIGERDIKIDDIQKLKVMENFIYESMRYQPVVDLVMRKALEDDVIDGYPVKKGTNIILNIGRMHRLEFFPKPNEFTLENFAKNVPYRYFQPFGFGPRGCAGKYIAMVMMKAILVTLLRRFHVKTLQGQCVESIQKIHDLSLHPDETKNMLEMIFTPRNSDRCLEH
# Chain of Estrogen receptor (Homo sapiens) (P03372 whole entry, looked up): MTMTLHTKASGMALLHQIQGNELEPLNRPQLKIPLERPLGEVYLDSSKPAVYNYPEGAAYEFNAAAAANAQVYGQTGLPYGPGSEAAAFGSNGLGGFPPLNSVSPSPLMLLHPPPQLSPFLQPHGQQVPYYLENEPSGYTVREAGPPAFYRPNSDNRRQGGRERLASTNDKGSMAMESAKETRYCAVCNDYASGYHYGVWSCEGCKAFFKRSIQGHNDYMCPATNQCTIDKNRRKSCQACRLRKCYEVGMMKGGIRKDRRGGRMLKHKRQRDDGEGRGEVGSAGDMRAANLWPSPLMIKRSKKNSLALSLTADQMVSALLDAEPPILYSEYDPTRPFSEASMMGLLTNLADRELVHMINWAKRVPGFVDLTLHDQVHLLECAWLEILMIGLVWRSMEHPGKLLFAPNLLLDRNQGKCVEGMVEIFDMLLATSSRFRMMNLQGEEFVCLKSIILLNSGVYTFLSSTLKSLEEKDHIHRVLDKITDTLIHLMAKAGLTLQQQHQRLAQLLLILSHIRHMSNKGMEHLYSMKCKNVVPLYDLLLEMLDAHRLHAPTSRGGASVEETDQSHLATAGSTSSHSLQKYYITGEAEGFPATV
# Chain of Androgen receptor (Homo sapiens) (P10275 whole entry, looked up): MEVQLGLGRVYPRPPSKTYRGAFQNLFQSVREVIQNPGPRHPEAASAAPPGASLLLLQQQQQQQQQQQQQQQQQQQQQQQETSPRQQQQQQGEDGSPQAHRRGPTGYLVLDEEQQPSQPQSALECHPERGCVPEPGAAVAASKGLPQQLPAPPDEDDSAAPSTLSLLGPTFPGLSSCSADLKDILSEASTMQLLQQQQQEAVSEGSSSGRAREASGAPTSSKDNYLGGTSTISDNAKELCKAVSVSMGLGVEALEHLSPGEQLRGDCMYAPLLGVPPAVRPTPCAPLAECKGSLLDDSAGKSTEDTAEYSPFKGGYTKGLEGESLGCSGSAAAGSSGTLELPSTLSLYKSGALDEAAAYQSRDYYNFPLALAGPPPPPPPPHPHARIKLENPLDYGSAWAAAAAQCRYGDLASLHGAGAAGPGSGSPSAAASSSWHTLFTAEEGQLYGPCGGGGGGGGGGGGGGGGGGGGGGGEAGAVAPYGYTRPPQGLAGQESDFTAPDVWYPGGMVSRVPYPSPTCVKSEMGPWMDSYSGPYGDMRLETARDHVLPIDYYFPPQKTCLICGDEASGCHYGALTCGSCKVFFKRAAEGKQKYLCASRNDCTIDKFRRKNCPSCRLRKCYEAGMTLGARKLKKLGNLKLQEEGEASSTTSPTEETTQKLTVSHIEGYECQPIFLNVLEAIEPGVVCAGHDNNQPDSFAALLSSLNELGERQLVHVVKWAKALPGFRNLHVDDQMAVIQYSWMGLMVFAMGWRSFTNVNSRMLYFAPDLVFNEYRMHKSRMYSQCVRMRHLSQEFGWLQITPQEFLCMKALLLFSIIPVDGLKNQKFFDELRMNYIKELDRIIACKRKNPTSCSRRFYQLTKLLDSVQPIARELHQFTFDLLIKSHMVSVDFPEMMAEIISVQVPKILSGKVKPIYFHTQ
SMILES,Potency [1],Potency [2],Potency [3],Potency [4],Potency [5],Potency [6],outcome [7],Potency [8],Potency [9],Potency [10],Potency [11],Potency [12],Potency [13],Potency [14],Potency [15],Potency [16],Potency [17],Potency [18],Potency [19],Potency (Aromatase (Homo sapiens))
O=C(C(Cl)(Cl)Cl)C(Cl)(Cl)Cl,inactive,inactive,inactive,inactive,inactive,inactive,inactive,inactive,inactive,inactive,inactive,inactive,inactive,inactive,inactive,inactive,inactive,inactive,inactive,inactive
CCCCOC(=O)c1ccccc1C(=O)OCc1ccccc1,inactive,inactive and 48.6 µM (active),inactive,51.4 µM (active),inactive,,,,inactive,,inactive,inactive,inactive,,inactive,,,,inactive,inactive
COC(=O)C(C)N(C(=O)Cc1ccccc1)c1c(C)cccc1C (stereo not given),inactive,8.63 µM (active),9.69 µM (active),15.4 µM (active),inactive,,,inactive,,,inactive,61.1 µM (active),inactive,inactive,inactive,inactive,inactive,inactive,inactive,inactive
O=NN1CCCCCC1,inactive,inactive,inactive,inactive,inactive,inactive,inactive,inactive,inactive,inactive,inactive,inactive,inactive,inactive,inactive,inactive,inactive,inactive,inactive,inactive
O=C(O)COc1ccc(Cl)cc1,inactive,inactive,inactive,inactive,inactive,,,,inactive,,inactive,inactive,inactive,inactive,inactive,inactive,inactive,inactive,inactive,inactive
COc1nn(C(=O)NS(=O)(=O)c2ccccc2OC(F)(F)F)c(=O)n1C,inactive,inactive,inactive,inactive,inactive,,,,inactive,,inactive,inactive,inactive,,inactive,,,,inactive,inactive
COCC(C)N(C(=O)CCl)c1c(C)csc1C (stereo not given),inactive,inactive and 17.2 µM (active),inactive and 15.4 µM (active),inactive and 17.2 µM (active),inactive,,,,inactive,,inactive,inactive,inactive,inactive and 30.9 µM [inconclusive] (active),inactive,inactive,inactive,inactive,inactive,inactive and 34.4 µM (active)
Brc1ccccc1,inactive,inactive,inactive,inactive,inactive,inactive,inactive,inactive,inactive,inactive,inactive,,inactive,inactive,inactive,inactive,inactive,inactive,inactive,inactive
C/C(=C\c1ccccc1)[N+](=O)[O-],17.4 µM (active),5.45 µM (active),4.33 µM (active),4.33 µM (active),24.5 µM (active),,,inactive,,27.3 µM (active),13.7 µM (active),,,2.45 µM [cytotoxic] (active),,inactive,,,,19.3 µM (active)
CC(Cl)Cl,inactive,inactive,inactive,inactive,inactive,,,,inactive,,inactive,inactive,inactive,inactive,inactive,inactive,,inactive,inactive,inactive
[O-][Cl+]O,inactive,inactive,inactive,inactive,inactive,,,,inactive,,inactive,inactive,inactive,inactive,,inactive,inactive,inactive,inactive,inactive
COP(=S)(OC)Oc1ccc([N+](=O)[O-])cc1Cl,inactive,inactive,inactive,inactive,inactive,,,inactive,,inactive,inactive,inactive,inactive,,inactive,inactive,inactive,inactive,,inactive
CCCCCCCCOC(=O)c1ccc(C(=O)OCCCCCCCC)c(C(=O)OCCCCCCCC)c1,inactive,inactive,inactive,inactive,inactive,,,,inactive,,inactive,inactive,inactive,,inactive,,,,inactive,inactive
ClCC(Br)CBr (stereo not given),inactive,inactive,inactive,inactive,inactive,,,,inactive,,inactive,inactive,inactive,inactive,inactive,inactive,inactive,inactive,inactive,inactive
CCCCN(N=O)C(=N)N[N+](=O)[O-],inactive,17.6 µM (active),1.57 µM (active),2.79 µM (active),inactive,inactive,inactive,inactive,,,62.4 µM (active),49.6 µM (active),inactive,,inactive,,,,inactive,
Nc1nc(N)nc(N)n1,inactive,inactive,inactive,inactive,inactive,,,,inactive,,inactive,inactive,inactive,,inactive,,,,inactive,inactive
